PubChem BioAssay (NCI)
This is part of a sample that, as a whole, favours compounds with a hit. Of some 83,000 tested, about 20% had one in any assay.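 For each line, cells grew in 96-well plates with the test compound present at a single concentration for 48 hours.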 Unmarked numbers belong to inactive results. The source made the active and inactive calls. The calls were made as follows: active = growth percent below 10; inactive = the rest.

Experiments:
Assay in all cases: NCI-60 one-dose screen, 48 h (100 = growth as untreated, 0 = no growth, -100 = all killed)
RPMI-8226 leukemia = details: 10 µM unless noted
OVCAR-8 ovarian = details: 10 µM unless noted
OVCAR-5 ovarian = details: 10 µM unless noted
OVCAR-4 ovarian = details: 10 µM unless noted
SK-OV-3 ovarian = details: 10 µM unless noted
IGROV1 ovarian = details: 10 µM unless noted
OVCAR-3 ovarian = details: 10 µM unless noted
HS 578T breast = details: 10 µM
NCI/ADR-RES ovarian = details: 10 µM unless noted
T-47D breast = details: 10 µM unless noted
BT-549 breast = details: 10 µM unless noted
MDA-MB-435 melanoma = details: 10 µM unless noted
SW-620 colon = details: 10 µM unless noted
MCF7 breast = details: 10 µM unless noted
HCT-116 colon = details: 10 µM unless noted
HCC-2998 colon = details: 10 µM unless noted
KM12 colon = details: 10 µM unless noted

Row | SMILES | growth (RPMI-8226 leukemia) | growth (OVCAR-8 ovarian) | growth (OVCAR-5 ovarian) | growth (OVCAR-4 ovarian) | growth (SK-OV-3 ovarian) | growth (IGROV1 ovarian) | growth (OVCAR-3 ovarian) | growth (HS 578T breast) [%] | growth (NCI/ADR-RES ovarian) | growth (T-47D breast) | growth (BT-549 breast) | growth (MDA-MB-435 melanoma) | growth (SW-620 colon) | growth (MCF7 breast) | growth (HCT-116 colon) | growth (HCC-2998 colon) | growth (KM12 colon)
1 | Nc1cccc(S(=O)(=O)c2cccc(N)c2)c1 | 110% | 113% | 99.7% | 102% | 120% | 114% | 113% | 118 | 115% | 104% | 111% | 111% | 115% | 105% | 112% | 126% | 129%
2 | CN(CCO)c1ccc(N2Cc3ccccc3OC3=C2C(=O)c2c(O)ccc(O)c2C3=O)cn1 | -16.2% (active) | 1.86% (active) | -59.8% (active) | -97.5% (active) | -3.73% (active) | -72.7% (active) | -99.7% (active) | 28.4 | -2.37% (active) | -42.7% (active) | -73.2% (active) | -84% (active) | -51.7% (active) | -34.9% (active) | -85.6% (active) | -84.2% (active) | -78% (active)
3 | COc1ccc(/C=C/C(=O)c2ccc(NC(=O)CSc3nnc(-c4ccc(Cl)cc4)n3-c3ccccc3)cc2)cc1 | 60.4% | 84.6% | 123% | 99.5% | 104% | 103% | 102% | 97.1 | 93.9% | 77.2% | 93% | 94.4% | 110% | 70.3% | 36.4% | 103% | 94.5%
4 | COc1cc(/C=C/C(=O)c2ccc(NC(=O)CSc3nnc(-c4ccc(Cl)cc4)n3-c3ccccc3)cc2)cc(OC)c1OC | 9.23% (active) | 62.3% | 128% | 57.2% | 86.6% | 74.7% | 73.4% | 92.9 | 87.9% | 47.5% | 59.6% | 64.4% | 68.2% | 20.8% | 7.2% (active) | 76.2% | 67.9%
5 | Clc1ccccc1Nc1nnc(-c2ccncc2)s1 | 89.2% | 100% | 107% | 94.5% | 105% | 101% | 110% | 94.9 | 102% | 89.5% | 90.4% | 93.6% | 91.6% | 96% | 102% | 106% | 107%
6 | O=[N+]([O-])c1ccccc1CN1CCCCC1 | 109% | 108% | 102% | 114% | 127% | 114% | 109% | 118 | 104% | 115% | 98.4% | 109% | 106% | 108% | 106% | 101% | 128%
7 | O=c1cc(-c2ccc3c(c2)OCCO3)oc2cc(Cl)ccc12 | 28.8% | 13.5% | 32.8% | -12.5% (active) | 2.04% (active) | -9.4% (active) | -40.2% (active) | 41.2 | 38.2% | 1.86% (active) | 81.4% | 7.43% (active) | 28.6% | 77.8% | -1.49% (active) | 66.2% | 21.3%
8 | Brc1ccccc1Cn1c(-c2cncs2)nc2ccccc21 | 43.3% | 79.2% | 70.8% | 72.4% | 92.2% | 86.9% | 86.6% | 69.5 | 83.5% | 72.2% | 85.4% | 110% | 88.4% | 98.9% | 73.3% | – | 76.7%
9 | O=C(CCCCCCc1nc2ccc(Br)cc2[nH]1)NO | -4.38% (active) | 4.11% (active) | 8.25% (active) | 24% | -41.8% (active) | -9.43% (active) | -2.31% (active) | 32.6 | -31.3% (active) | -32.3% (active) | 16.4% | -10.5% (active) | -76.8% (active) | – | -89.2% (active) | -51.7% (active) | -65.4% (active)
10 | CC1=C(C(=O)Nc2ccc(F)cc2)C(c2ccc(Cl)cc2)C2=C(CC(C)(C)CC2=O)N1 (centres undefined) | 70% | 89.1% | 93.5% | 77.6% | 101% | 89.6% | 89.9% | 80.4 | 87.9% | 82.6% | 99.9% | 91.6% | 94.6% | – | 86.9% | 99.6% | 92.6%
11 | CCOP(=O)(O)OP(=O)(O)OCC | 95.8% | 119% | 96.9% | 105% | 97.3% | 97.3% | 105% | – | 105% | 92.5% | 102% | 110% | 103% | 94.1% | 106% | 104% | 103%
12 | N[C@@H](CO)C(=O)O | 96.9% | 99.8% | 104% | 109% | 111% | 110% | 98.4% | – | 95.4% | 96.9% | 104% | 97.4% | – | 104% | 103% | 98.1% | 102%
13 | CC1(C)CC[C@]2(C(=O)N3CCNCC3)CC[C@]3(C)C(=CC[C@@H]4[C@@]5(C)CCC(=O)C(C)(C)[C@@H]5CC[C@]43C)[C@@H]2C1 | 104% | 95.9% | 109% | 103% | 109% | 113% | 118% | 104 | 103% | 102% | 106% | 105% | 106% | – | 101% | 106% | 111%
14 | Fc1ccc(-c2ccnc3nc(-c4ccncc4)nn23)cc1 | 98.5% | 96.5% | 100% | 109% | 104% | 104% | 105% | 113 | 106% | 90.1% | 93.8% | 107% | 30.3% | 86.1% | 95.1% | – | 99.8%
15 | Cn1c(=O)c2[nH]c(Cc3ccc4c(c3)OCO4)nc2n(C)c1=O | 88.8% | 105% | 90.5% | 88.2% | 107% | 106% | 104% | – | 107% | 99.8% | 103% | 107% | 99.8% | 97.7% | 105% | 109% | 108%
16 | Cc1ccc(CSCc2ccc(C(=O)NC3CC3)o2)cc1 | 52.1% | 72% | 76.3% | 69.1% | 108% | 89.2% | 74.6% | 92.2 | 64.3% | 48.4% | 97.9% | 77.7% | 66.2% | – | 81.1% | 31.6% | 46.4%
17 | SCc1ccc(CS)cc1 | 103% | 98.4% | 95.9% | 101% | 104% | 105% | 115% | – | 109% | 101% | 92.3% | 111% | 102% | – | 100% | 101% | 114%
18 | COc1ccc(-c2nc(-c3ccccc3OCc3ccccc3OC)nc(C)c2C(C)=O)cc1 | 73% | 86.9% | 94.1% | 94.9% | 96.1% | 89.7% | 102% | 72.8 | 83.7% | 61% | 98.4% | 90.4% | 67.5% | 83.8% | 66.4% | – | 64.4%
19 | COCCn1c(Nc2ccc(C(=O)NO)cc2)nc2ccccc21 | 44% | 37.3% | 47.4% | 72.2% | 49.2% | 57.5% | 83.5% | – | -9.22% (active) | 35.3% | 86.6% | 46% | 29.6% | 61.4% | 19.4% | 73.3% | 51.9%
